Source: PubChem BioAssay AID1159580 (chemical genetic matrix, 2015)
Screen size: about 5,500 compounds; about 2,000 (36%) were called active. Another 18% or so got no clear call; they are omitted. The list shows a part of the results. A number with no mark means an inactive call. No stated cut-off is given here; in the data, active means normalized growth mostly below about 0.91 (no sharp cut-off); inconclusive means no clear call, values can overlap the other calls; inactive means mostly above about 0.92.

Test: chemical genetic growth profiling, strain panel (AID 1159580);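 further: tested at 20 µM; growth read once vehicle control cultures reached saturation at 30 °C; 1 = growth at the plate median or of vehicle wells; lower values mean less growth of the strain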
Conditions: growth OD

SMILES: CCC/C=C/C=C/[C@@H]1C[C@@H](O)[C@@H](O)C(=O)[C@H]1C=O
- normalized growth (S. cerevisiae deletion strains, locus YBR021W, strain FUR4, hits give low values): 1.01
- normalized growth (S. cerevisiae deletion strains, locus YBR229C, strain ROT2, hits give low values): 0.992
- normalized growth (S. cerevisiae deletion strains, locus YCL029C, strain bik1, hits give low values): 0.98
- normalized growth (S. cerevisiae deletion strains, locus YDL035C, strain GPR1, hits give low values): 1
- normalized growth (S. cerevisiae deletion strains, locus YDL074C, strain BRE1, hits give low values): 1.01
- normalized growth (S. cerevisiae deletion strains, locus YDL101C, strain DUN1, hits give low values): 0.994
- normalized growth (S. cerevisiae deletion strains, locus YDL185W, strain tfp1, hits give low values): 0.0596 (active)
- normalized growth (S. cerevisiae deletion strains, locus YDL192W, strain arf1, hits give low values): 0.949
- normalized growth (S. cerevisiae deletion strains, locus YDR101C, strain arx1, hits give low values): 0.978
- normalized growth (S. cerevisiae deletion strains, locus YDR162C, strain NBP2, hits give low values): 0.982
- normalized growth (S. cerevisiae deletion strains, locus YDR318W, strain mcm21, hits give low values): 0.959
- normalized growth (S. cerevisiae deletion strains, locus YDR388W, hits give low values): 0.955
- normalized growth (S. cerevisiae deletion strains, locus YDR502C, strain sam2, hits give low values): 0.976
- normalized growth (S. cerevisiae deletion strains, locus YEL061C, strain CIN8, hits give low values): 0.984
- normalized growth (S. cerevisiae deletion strains, locus YER110C, hits give low values): 0.999
- normalized growth (S. cerevisiae deletion strains, locus YER155C, strain BEM2, hits give low values): 0.955
- normalized growth (S. cerevisiae deletion strains, locus YER167W, strain BCK2, hits give low values): 0.976
- normalized growth (S. cerevisiae deletion strains, locus YGL078C, strain dbp3, hits give low values): 0.94
- normalized growth (S. cerevisiae deletion strains, locus YGL086W, strain mad1, hits give low values): 0.976
- normalized growth (S. cerevisiae deletion strains, locus YGL248W, strain PDE1, hits give low values): 1
- normalized growth (S. cerevisiae deletion strains, locus YGR135W, strain pre9, hits give low values): 0.988
- normalized growth (S. cerevisiae deletion strains, locus YGR252W, strain gcn5, hits give low values): 1.16
- normalized growth (S. cerevisiae deletion strains, locus YHR030C, strain SLT2, hits give low values): 0.978
- normalized growth (S. cerevisiae deletion strains, locus YHR079C, strain IRE1 (second series), hits give low values): 0.981
- normalized growth (S. cerevisiae deletion strains, locus YHR094C, strain hxt1, hits give low values): 0.97
- normalized growth (S. cerevisiae deletion strains, locus YHR129C, strain ARP1, hits give low values): 0.99
- normalized growth (S. cerevisiae deletion strains, locus YHR200W, strain rpn10, hits give low values): 0.972
- normalized growth (S. cerevisiae deletion strains, locus YIL066C, strain RNR3, hits give low values): 0.971
- normalized growth (S. cerevisiae deletion strains, locus YIL073C, strain SPO22, hits give low values): 1.03
- normalized growth (S. cerevisiae deletion strains, locus YIL125W, strain kgd1, hits give low values): 0.853 (active)
- normalized growth (S. cerevisiae deletion strains, locus YIR030C, strain dcg1, hits give low values): 0.975
- normalized growth (S. cerevisiae deletion strains, locus YJL095W, strain BCK1, hits give low values): 1.03
- normalized growth (S. cerevisiae deletion strains, locus YJL134W, strain LCB3, hits give low values): 0.947
- normalized growth (S. cerevisiae deletion strains, locus YJL168C, strain set2, hits give low values): 0.973
- normalized growth (S. cerevisiae deletion strains, locus YJL187C, strain SWE1 (second series), hits give low values): 1.03
- normalized growth (S. cerevisiae deletion strains, locus YJR043C, strain POL32, hits give low values): 0.99
- normalized growth (S. cerevisiae deletion strains, locus YJR075W, strain HOC1, hits give low values): 0.977
- normalized growth (S. cerevisiae deletion strains, locus YKL009W, strain mrt4, hits give low values): 0.76 (active)
- normalized growth (S. cerevisiae deletion strains, locus YKL068W, hits give low values): 0.928 (active)
- normalized growth (S. cerevisiae deletion strains, locus YKL085W, strain MDH1 (second series), hits give low values): 0.88 (active)
- normalized growth (S. cerevisiae deletion strains, locus YKL085W, strain MDH1, hits give low values): 0.88 (active)
- normalized growth (S. cerevisiae deletion strains, locus YKL190W, strain CNB1, hits give low values): 0.964
- normalized growth (S. cerevisiae deletion strains, locus YKR001C, strain vps1, hits give low values): 0.901
- normalized growth (S. cerevisiae deletion strains, locus YLR039C, strain RIC1, hits give low values): 0.496 (active)
- normalized growth (S. cerevisiae deletion strains, locus YLR058C, strain SHM2, hits give low values): 0.99
- normalized growth (S. cerevisiae deletion strains, locus YLR102C, strain apc9, hits give low values): 0.983
- normalized growth (S. cerevisiae deletion strains, locus YLR262C, strain YPT6, hits give low values): 0.504 (active)
- normalized growth (S. cerevisiae deletion strains, locus YLR268W, strain sec22, hits give low values): 0.829 (active)
- normalized growth (S. cerevisiae deletion strains, locus YLR330W, strain CHS5, hits give low values): 0.946
- normalized growth (S. cerevisiae deletion strains, locus YLR342W, strain FKS1 (second series), hits give low values): 0.948
- normalized growth (S. cerevisiae deletion strains, locus YLR371W, strain rom2, hits give low values): 0.978
- normalized growth (S. cerevisiae deletion strains, locus YLR418C, strain cdc73, hits give low values): 0.999
- normalized growth (S. cerevisiae deletion strains, locus YML016C, strain PPZ1, hits give low values): 0.986
- normalized growth (S. cerevisiae deletion strains, locus YML032C, strain rad52, hits give low values): 0.954
- normalized growth (S. cerevisiae deletion strains, locus YML124C, strain tub3, hits give low values): 0.991
- normalized growth (S. cerevisiae deletion strains, locus YMR078C, strain ctf18, hits give low values): 0.973
- normalized growth (S. cerevisiae deletion strains, locus YMR223W, strain ubp8, hits give low values): 0.929
- normalized growth (S. cerevisiae deletion strains, locus YMR263W, strain SAP30, hits give low values): 0.992
- normalized growth (S. cerevisiae deletion strains, locus YMR307W, strain GAS1, hits give low values): 1.04
- normalized growth (S. cerevisiae deletion strains, locus YNL067W, strain RPL9B, hits give low values): 0.986
- normalized growth (S. cerevisiae deletion strains, locus YNL153C, strain GIM3, hits give low values): 1.01
- normalized growth (S. cerevisiae deletion strains, locus YNL233W, strain BNI4, hits give low values): 0.973
- normalized growth (S. cerevisiae deletion strains, locus YNL250W, strain rad50, hits give low values): 0.821 (active)
- normalized growth (S. cerevisiae deletion strains, locus YNL271C, strain bni1, hits give low values): 0.732 (active)
- normalized growth (S. cerevisiae deletion strains, locus YNL298W, strain CLA4, hits give low values): 0.901 (active)
- normalized growth (S. cerevisiae deletion strains, locus YNL307C, strain MCK1, hits give low values): 0.954
- normalized growth (S. cerevisiae deletion strains, locus YNL322C, strain KRE1, hits give low values): 0.984
- normalized growth (S. cerevisiae deletion strains, locus YNR052C, strain pop2, hits give low values): 0.907 (active)
- normalized growth (S. cerevisiae deletion strains, locus YOL006C, strain TOP1, hits give low values): 0.52 (active)
- normalized growth (S. cerevisiae deletion strains, locus YOL012C, strain htz1): 0.336
- normalized growth (S. cerevisiae deletion strains, locus YOL147C, strain pex11, hits give low values): 0.986
- normalized growth (S. cerevisiae deletion strains, locus YOR061W, strain CKA2, hits give low values): 0.986
- normalized growth (S. cerevisiae deletion strains, locus YOR069W, strain VPS5, hits give low values): 0.979
- normalized growth (S. cerevisiae deletion strains, locus YOR136W, strain idh2, hits give low values): 0.996
- normalized growth (S. cerevisiae deletion strains, locus YOR144C, strain elg1, hits give low values): 0.982
- normalized growth (S. cerevisiae deletion strains, locus YOR184W, strain ser1, hits give low values): 0.938
- normalized growth (S. cerevisiae deletion strains, locus YOR316C, strain cot1, hits give low values): 0.979
- normalized growth (S. cerevisiae deletion strains, locus YPR119W, strain clb2, hits give low values): 0.971
- normalized growth (S. cerevisiae deletion strains, locus YPR141C, strain kar3, hits give low values): 0.804 (active)
- normalized growth (S. cerevisiae deletion strains, locus YPR163C, strain tif3, hits give low values): 0.983
- normalized growth (S. cerevisiae deletion strains, locus YPR167C, strain met16, hits give low values): 0.979
- normalized growth (S. cerevisiae deletion strains, strain wtn01, hits give low values): 0.973
- normalized growth (S. cerevisiae strains, strain wild type, hits give low values): 0.971
